Measurements taken from PubChem BioAssay.
For some of these results: Potency and affinity values are given separately. Calls of active or inactive are those of the source.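 The calls were made as follows, unless noted: active = signal rise over 3 SD above mean of control wells given weak agonist, in both repeats and first screen; inactive = the rest.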

Legend:
[1] = tested on: TRPC4 beta (transient receptor potential cation channel C4), mouse; test: activators of mouse TRPC4 channel, confirmation, cell-based, Fluo4 calcium, HEK293 TRPC4beta/mu-opioid, duplicates, 10 µM (AID 2426;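 active = fluorescence ratio normalized to control raised more than 50% in primary screen plus both repeat runs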;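 as to activation: percent rise of integrated ratio over buffer wells lacking compound which define 0%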); conditions: Fluo4 calcium fluorescence, at 10 µM; hits give high values
[2] = tested on: transient receptor potential cation channel C4 beta (TRPC4), mouse; test: activators of mouse TRPC4 channel, confirmation, cell-based, second round, Fluo4, HEK293 TRPC4beta/mu-opioid, 1 µM (AID 2461;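 active = primary screen active and over 50% activation in each of two duplicate runs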;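 as to activation: 0% = wells without test compound as baseline of integrated fluorescence ratio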); conditions: Fluo4 calcium fluorescence, at 1 µM; hits give high values
[3] = tested on: TRPC4 (transient receptor potential cation channel C4 beta), mouse; test: positive allosteric modulators of mouse TRPC4, confirmation, cell-based, second round, Fluo-4, HEK293 TRPC4beta/mu-opioid, 1 µM (AID 2554;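 active = primary screen hit whose fluorescence ratio, in both repeats, exceeds the weak agonist control mean by 3 SD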); conditions: DAMGO EC20, Fluo-4 calcium flux, at 1 µM; hits give high values
[4] = tested on: TRPC4 beta (transient receptor potential cation channel C4), mouse; test: positive allosteric modulators of mouse TRPC4, confirmation, cell-based, Fluo-4, HEK293 TRPC4beta/mu-opioid (AID 2555;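 active = primary screen hit whose calcium fluorescence ratio, in both repeats, exceeds the weak agonist control mean by 3 SD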); conditions: DAMGO EC20, Fluo-4 calcium flux, at 10 µM; hits give high values
[5] = molecular target: Short transient receptor potential channel 4 (Mus musculus) (UniProt Q9QUQ5); test: inhibitors of mouse TRPC4 channel, confirmation, cell-based, Fluo4, HEK293 TRPC4beta/mu-opioid (AID 2636;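 active = calcium signal cut by more than 3 SD below the full-agonist control yet still positive, in both repeats and the earlier primary screen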); conditions: DAMGO, Fluo4 calcium flux, at 10 µM; hits give high values
Short transient receptor potential channel 4 (Mus musculus), sequence (Q9QUQ5 whole entry, looked up): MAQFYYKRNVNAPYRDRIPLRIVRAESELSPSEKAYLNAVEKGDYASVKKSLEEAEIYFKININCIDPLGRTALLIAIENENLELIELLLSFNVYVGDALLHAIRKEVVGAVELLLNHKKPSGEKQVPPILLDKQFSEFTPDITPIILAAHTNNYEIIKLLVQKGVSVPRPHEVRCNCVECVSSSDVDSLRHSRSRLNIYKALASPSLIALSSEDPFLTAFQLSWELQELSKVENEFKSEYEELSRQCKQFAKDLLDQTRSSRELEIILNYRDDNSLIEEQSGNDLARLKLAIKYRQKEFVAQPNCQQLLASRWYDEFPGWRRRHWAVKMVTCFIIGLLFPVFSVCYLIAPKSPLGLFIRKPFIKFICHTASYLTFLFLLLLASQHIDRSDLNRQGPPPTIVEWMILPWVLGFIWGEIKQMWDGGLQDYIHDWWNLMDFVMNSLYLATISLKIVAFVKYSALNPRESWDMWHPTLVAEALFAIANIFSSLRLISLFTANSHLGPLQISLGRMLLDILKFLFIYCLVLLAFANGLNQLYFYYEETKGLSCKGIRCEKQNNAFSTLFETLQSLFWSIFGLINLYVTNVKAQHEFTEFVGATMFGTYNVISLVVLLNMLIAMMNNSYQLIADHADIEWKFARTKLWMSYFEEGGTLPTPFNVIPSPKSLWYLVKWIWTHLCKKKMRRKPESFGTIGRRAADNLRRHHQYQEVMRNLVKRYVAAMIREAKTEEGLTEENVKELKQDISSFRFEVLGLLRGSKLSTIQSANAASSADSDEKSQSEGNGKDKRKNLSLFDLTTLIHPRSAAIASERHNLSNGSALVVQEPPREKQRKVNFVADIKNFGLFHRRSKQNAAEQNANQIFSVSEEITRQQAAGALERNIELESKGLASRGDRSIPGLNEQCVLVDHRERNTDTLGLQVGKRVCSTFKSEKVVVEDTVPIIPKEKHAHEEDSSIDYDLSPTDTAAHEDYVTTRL

[6] = molecular target: Short transient receptor potential channel 4 (Mus musculus) (UniProt Q9QUQ5); test: inhibitors of mouse TRPC4 channel, confirmation, cell-based, second round, Fluo4, HEK293 TRPC4beta/mu-opioid, 1 µM (AID 2637;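 active = calcium signal ratio cut to more than 3 SD under the fully stimulated control mean yet still positive, in both repeats and the primary screen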); conditions: Fluo4 calcium flux, DAMGO, at 1 µM; hits give high values
[7] = molecular target: Short transient receptor potential channel 4 (Mus musculus) (UniProt Q9QUQ5); test: mouse TRPC4 channel activators, dose response, cell-based, HEK293 TRPC4/mu-opioid, Fluo-4 calcium (AID 434937;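 active = primary screen activator hit with a dose response curve and TRPC4 channel activation at any tested dose; inactive = no activation, no dose response, or not a primary hit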)
[8] = molecular target: Short transient receptor potential channel 4 (Mus musculus) (UniProt Q9QUQ5); test: mouse TRPC4 channel inhibitors, dose response, cell-based, HEK293 TRPC4/mu-opioid, Fluo-4 calcium (AID 434942;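 active = primary screen inhibitor hit that blocks the TRPC4 channel at some tested dose, yielding a dose curve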)
[9] = molecular target: Short transient receptor potential channel 6 (Mus musculus) (UniProt Q61143); test: inhibition of mouse TRPC6 channel, confirmation, selectivity assay for TRPC4 inhibitor project, cell-based, HEK293, membrane potential dye, duplicate (AID 434948;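 active = active in primary screen and both duplicates, each dropping signal beyond three positive-control SD with fluorescence still positive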); conditions: HEK293 TRPC6, membrane potential dye fluorescence, at 10 µM, stimulated with maximal-effect acetylcholine; hits give high values
Short transient receptor potential channel 6 (Mus musculus), sequence (Q61143 whole entry, looked up): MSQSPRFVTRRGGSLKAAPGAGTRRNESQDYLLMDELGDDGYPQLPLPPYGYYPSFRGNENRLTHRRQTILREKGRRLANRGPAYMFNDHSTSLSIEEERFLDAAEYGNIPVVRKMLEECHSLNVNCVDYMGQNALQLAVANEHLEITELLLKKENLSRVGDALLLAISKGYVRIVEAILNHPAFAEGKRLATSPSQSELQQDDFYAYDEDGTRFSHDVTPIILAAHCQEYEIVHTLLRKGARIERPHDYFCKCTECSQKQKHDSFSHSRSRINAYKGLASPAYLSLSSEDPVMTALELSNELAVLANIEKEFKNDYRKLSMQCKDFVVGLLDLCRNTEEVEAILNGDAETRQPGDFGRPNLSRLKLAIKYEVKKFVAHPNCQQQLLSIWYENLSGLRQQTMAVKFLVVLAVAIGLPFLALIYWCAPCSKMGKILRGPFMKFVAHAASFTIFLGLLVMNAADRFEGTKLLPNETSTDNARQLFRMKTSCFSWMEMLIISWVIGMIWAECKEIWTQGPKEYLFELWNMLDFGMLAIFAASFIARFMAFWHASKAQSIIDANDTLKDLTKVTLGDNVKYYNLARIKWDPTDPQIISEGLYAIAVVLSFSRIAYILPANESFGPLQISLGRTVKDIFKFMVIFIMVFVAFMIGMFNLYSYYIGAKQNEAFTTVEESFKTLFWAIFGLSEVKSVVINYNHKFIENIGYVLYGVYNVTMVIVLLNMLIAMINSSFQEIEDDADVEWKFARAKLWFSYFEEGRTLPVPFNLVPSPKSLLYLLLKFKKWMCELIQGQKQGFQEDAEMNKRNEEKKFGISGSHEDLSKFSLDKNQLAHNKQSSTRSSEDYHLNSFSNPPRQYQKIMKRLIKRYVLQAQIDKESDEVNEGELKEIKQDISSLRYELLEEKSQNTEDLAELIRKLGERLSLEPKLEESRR

[10] = molecular target: Short transient receptor potential channel 6 (Mus musculus) (UniProt Q61143); test: activation of mouse TRPC6 channel, confirmation, selectivity assay for TRPC4 activator project, cell-based, HEK293, membrane potential dye, duplicate (AID 434950;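 active = membrane potential signal rise above negative control mean plus 3 SD in both duplicates, also active in the earlier TRPC4 screen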;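 as to activation: 0% = buffer only wells and 100% = acetylcholine maximal-effect wells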); conditions: HEK293 TRPC6, membrane potential fluorescence, at 10 µM; hits give high values
[11] = molecular target: Short transient receptor potential channel 6 (Mus musculus) (UniProt Q61143); test: TRPC6 potentiation by TRPC4 potentiator hits, confirmation, selectivity assay for TRPC4 potentiator project, HEK293 cells, membrane potential dye, duplicate (AID 434952;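 active = compound raising the membrane signal above positive-control mean plus 3 SD in both repeats, and a primary screen hit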); conditions: HEK293 TRPC6, membrane potential dye fluorescence, at 10 µM, maximal acetylcholine added after compound; hits give high values
[12] = molecular target: Short transient receptor potential channel 4 (Mus musculus) (UniProt Q9QUQ5); test: calcium flux activators in TRPC4/5HT1a cells, counter-screen for TRPC4 activator project, cell-based, second counter screen, HEK293 TRPC4/5HT1a, Fluo-4 (AID 434977;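 active = calcium signal rise above buffer-control mean plus 5 SD in both duplicates, and also a hit in the primary screen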;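 as to activation: plate controls were assay buffer for no effect and maximal serotonin response for full effect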); conditions: Fluo-4 calcium flux, at 10 µM; hits give high values
[13] = calcium flux inhibitors in TRPC4/5HT1a cells, confirmation, counter-screen for TRPC4 inhibitor project, cell-based, second counter screen, HEK293 TRPC4/5HT1a, Fluo-4 (AID 434978;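 active = primary screen active whose calcium signal fell more than 3 SD beyond the full-serotonin control mean in both duplicate plates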;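 also: serotonin given first at submaximal then at maximal dose after compound preincubation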); conditions: Fluo-4 calcium flux, at 10 µM, serotonin added to trigger calcium flux; hits give high values
[14] = tested on: TRPC4 (mouse), co-expressed with 5HT1a in HEK293; test: calcium flux potentiators in TRPC4/5HT1a cells, confirmation, counter-screen for TRPC4 potentiator project, cell-based, second counter screen, HEK293 TRPC4/5HT1a, Fluo-4 (AID 434979); conditions: Fluo-4 calcium flux, at 10 µM, serotonin added at its EC20 dose; hits give high values
[15] = calcium flux activation in mu-opioid HEK293 cells, confirmation, counter-screen for TRPC4 activator project, cell-based, HEK293 mu-opioid receptor line (AID 449723;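 active = hit in primary screen, with calcium signal over 5 SD above buffer well mean in both duplicates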;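 also: counter screen cells carry the mu-opioid receptor alone and lack TRPC4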); conditions: Fluo-4 calcium fluorescence, at 10 µM; hits give high values
[16] = calcium flux enhancement in mu-opioid HEK293 cells, confirmation, counter-screen for TRPC4 allosteric potentiator project, cell-based, HEK293 mu-opioid receptor line (AID 449724;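 active = calcium signal rise more than 3 SD above the low-dose agonist control mean, in both duplicate plates and the primary screen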); conditions: Fluo-4 calcium flux, at 10 µM, compound added before EC20 DAMGO stimulus; hits give high values
[17] = molecular target: Short transient receptor potential channel 4 (Mus musculus) (UniProt Q9QUQ5); test: TRPC4 positive allosteric modulators, dose response, cell-based, HEK293 TRPC4/mu-opioid, Fluo-4 calcium, EC20 DAMGO (AID 434941;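 active = earlier screen potentiator hit that boosts the TRPC4 ion channel at some dose, with a dose response; inactive = no potentiation, no dose response, or not a prior hit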;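 also: calcium entry triggered by an EC20 dose of DAMGO at the co-expressed mu-opioid receptor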)

CCCCN(C)CCNC(=O)c1cc2c(-c3cccc(OC)c3)nn(C)c2s1
inactive: outcome [1] | outcome [2] | outcome [3] | outcome [4] | outcome [5] | outcome [6] | outcome [7] | outcome [8] | outcome [9] | outcome [10] | outcome [11] | outcome [12] | outcome [13] | outcome [15] | outcome [16]
active: potentiation [14] 39.5%

COc1ccc(C(CNC(=O)C(Cc2ccccc2)NC(N)=O)N(C)C)cc1 (configuration not stated)
active: activation [1] 92% | activation [2] 90% | activation [10] 32%
inactive: outcome [3] | outcome [4] | outcome [5] | outcome [6] | outcome [17] | outcome [8] | outcome [9] | outcome [11] | outcome [12] | outcome [13] | outcome [14] | outcome [15] | outcome [16]

COC(=O)c1ccc(N2CCN(C)CC2)c(NC(=O)c2ccc(Br)o2)c1
inactive: outcome [2] | outcome [3] | outcome [4] | outcome [5] | outcome [6] | outcome [17] | outcome [8] | outcome [9] | outcome [10] | outcome [11] | outcome [13] | outcome [14] | outcome [15] | outcome [16]
active: activation [1] 148% | activation [12] 13.3%

COc1c(C)cc(C(=O)C2CCCN(Cc3cccc4nccnc34)C2)cc1C (configuration not stated)
inactive: outcome [2] | outcome [3] | outcome [4] | outcome [5] | outcome [6] | outcome [17] | outcome [8] | outcome [9] | outcome [11] | outcome [13] | outcome [14] | outcome [15] | outcome [16]
active: activation [1] 108% | activation [10] 24% | activation [12] 37.7%

CC(COc1ccccc1)N1CCC(CO)(CCc2ccccc2)CC1 (configuration not stated)
inactive: outcome [1] | outcome [2] | outcome [3] | outcome [4] | outcome [5] | outcome [6] | outcome [17] | outcome [8] | outcome [9] | outcome [11] | outcome [12] | outcome [13] | outcome [14] | outcome [15] | outcome [16]
active: activation [10] 95.5%

CCN1CCN(c2ccc(S(=O)(=O)N3CCCCC3)cc2NC(=O)CC(C)c2ccccc2)CC1 (configuration not stated)
active: activation [1] 140%
inactive: outcome [2] | outcome [3] | outcome [4] | outcome [5] | outcome [6] | outcome [17] | outcome [8] | outcome [9] | outcome [10] | outcome [11] | outcome [12] | outcome [13] | outcome [14] | outcome [15] | outcome [16]

O=C(NC1CCN(Cc2ccccc2)CC1)C12CC3CC(CC(C3)C1)C2
active: activation [1] 166% | activation [10] 54% | activation [12] 61.6%
inactive: outcome [2] | outcome [3] | outcome [4] | outcome [5] | outcome [6] | outcome [17] | outcome [8] | outcome [9] | outcome [11] | outcome [13] | outcome [14] | outcome [15] | outcome [16]
